Reference: PubChem BioAssay (EPA / NIEHS)
Calls of active or inactive are those of the source. Rule for the calls: active = hit-call score of the fitted dose curve at least 0.9, where 1 is the maximum; inactive = score below 0.9.

These molecules were tested against Transcription factor Sp1 (Homo sapiens) (UniProt P08047) (assay: ATG_Sp1_CIS: Attagene CIS-FACTORIAL HepG2 Assay for human Specificity Protein 1 (Sp1) (AID 2282961)). Conditions: HepG2 Sp1 cis-reporter transcription, actives raise or lower the signal.
Chain of Transcription factor Sp1 (Homo sapiens) (P08047 whole entry, looked up): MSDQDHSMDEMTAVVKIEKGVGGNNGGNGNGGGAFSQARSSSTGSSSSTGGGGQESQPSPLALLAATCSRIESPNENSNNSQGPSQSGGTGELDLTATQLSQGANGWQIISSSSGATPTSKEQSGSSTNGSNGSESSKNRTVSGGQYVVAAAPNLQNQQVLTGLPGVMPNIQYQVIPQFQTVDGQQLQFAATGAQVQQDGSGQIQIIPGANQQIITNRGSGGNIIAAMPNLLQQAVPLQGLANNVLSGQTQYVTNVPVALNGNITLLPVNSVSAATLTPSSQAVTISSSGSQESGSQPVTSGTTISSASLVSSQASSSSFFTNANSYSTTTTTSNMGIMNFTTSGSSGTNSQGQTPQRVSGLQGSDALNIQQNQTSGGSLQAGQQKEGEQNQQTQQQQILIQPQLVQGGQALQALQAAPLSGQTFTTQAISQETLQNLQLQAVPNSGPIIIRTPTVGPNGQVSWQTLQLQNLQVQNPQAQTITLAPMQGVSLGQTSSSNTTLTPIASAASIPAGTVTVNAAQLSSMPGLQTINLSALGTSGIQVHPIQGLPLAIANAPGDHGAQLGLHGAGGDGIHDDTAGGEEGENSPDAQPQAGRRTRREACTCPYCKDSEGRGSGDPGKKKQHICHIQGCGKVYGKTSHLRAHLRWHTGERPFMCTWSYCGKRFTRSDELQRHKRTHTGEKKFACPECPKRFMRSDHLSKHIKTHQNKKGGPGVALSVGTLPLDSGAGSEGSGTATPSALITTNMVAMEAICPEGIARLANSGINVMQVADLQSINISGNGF
Protocol: ATG_CIS is a cell-based, multiplexed-readout assay that uses HepG2, a human liver cell line, with measurements taken at 24 hours after chemical dosing in a 24-well plate.ATG_Sp1_CIS is one of 52 assay component(s) measured or calculated from the ATG_CIS assay. It is designed to make measurements of mRNA induction, a form of inducible reporter, as detected with fluorescence intensity signals by Reverse transcription polymerase chain reaction (RT-PCR) and Capillary electrophoresis technology.Data from the assay component ATG_Sp1_CIS was analyzed into 1 assay endpoint. This assay endpoint, ATG_Sp1_CIS, was analyzed with bidirectional fitting relative to DMSO as the negative control and baseline of activity. Using a type of inducible reporter, measures of mRNA for gain or loss-of-signal activity can be used to understand the reporter gene at the transcription factor-level as they relate to the gene SP1. Furthermore, this assay endpoint can be referred to as a primary readout, because this assay has produced multiple assay endpoints where this one serves a reporter gene function. To generalize the intended target to other relatable targets, this assay endpoint is annotated to the dna binding intended target family, where the subfamily is zinc finger.
Human liver HepG2 cells are transiently transfected with multiple reporter transcription units (MRTUs) in 6-well plates using FuGene 6 reagent (Roche; 3 ml FuGene/1 mg DNA). The MRTU constructs are regulated by a cis-regulating element (promoter). […] A major difference between the CIS and TRANS system is that in CIS activities of endogenous TFs are measured, whereas the TRANS assay evaluates changes in activities of exogenous, chimeric NR-Gal4 proteins. […] At the end of 24 hour incubation, total RNA was isolated using TriZol reagent (Invitrogen). The isolated RNA is then reverse-transcribed using oligo(dT) primer and Mo-MLV reverse transcriptase (Invitrogen) with DNAse I (Ambion) treatment for 30 min. The one-tenth of the produced cDNA was amplified by PCR using Taq DNA polymerase (Invitrogen) and two reporter sequence-specific primers. The PCR products were fluorescently labeled by primer extension with 6-arboxyfluorescein (6-FAM) 5'-labeled reporter sequence-specific primer (2 min at 95 C, 20 s at 68 C and 10 min at 72 C) and these products were digested with 5U of HpaI (New England Biolabs) for 2h at 37 C. The fragments were purified using Qiaquick PCR columns (Qiagen), analyzed on an ABI 3130xL genetic analyzer (Applied Biosystems) with peak positions identified by using a set of X-rhodamine (ROX)-labeled MapMarker1000 molecular weight standards (BioVentures). The raw capillary electrophoresis data was processed using Attagraph software (Attagene).
For Nc1ccc(S(=O)(=O)c2ccc(N)cc2)cc1, the outcome was “inactive”. With CCCCOC(=O)CCCCCCCCC(=O)OCCCC the outcome was “inactive”. For Cc1cccc(Nc2cc(Cl)nc(SCC(=O)O)n2)c1C, the outcome was “inactive”. FC(F)(F)C(F)(F)C(F)(F)C(F)(F)C(F)(F)C(F)(F)CCI was tested, and the outcome was “inactive”. With CCCc1cc(=O)[nH]c(=S)[nH]1 the outcome was “inactive”. COc1cc(-c2nc(NC(=O)c3cc4cc(C)cc(C)c4n3CC(=O)O)sc2CCC2CCCCC2)c(OC)cc1Cl was tested, and the AC50 was 2.83 µM (active). With Cc1oc(-c2ccccc2)nc1CCOc1cccc2c1ccn2CCC(=O)O the outcome was “inactive”. With C[Si]1(C)O[Si](C)(C)O[Si](C)(C)O[Si](C)(C)O1 the outcome was “inactive”. CCCCC(CC)COC(=O)CC(C(=O)OCC(CC)CCCC)S(=O)(=O)O (stereo not given) was tested, and the outcome was “inactive”. With C=CCc1ccc(O)c(OC)c1 the outcome was “inactive”. In the case of CCCCCCCCCCCCCO, the outcome was “inactive”. For Cc1nc(C)nc(N2C[C@@H](C)N(c3ccnc([C@@H](C)O)n3)[C@@H](C)C2)n1, the outcome was “inactive”. For CN1CCN(Cc2cc(-c3ccc4[nH]c(=O)oc4c3)co2)[C@@H](c2ccc(F)cc2)C1, the outcome was “inactive”. With CCCCCCCCCCC the outcome was “inactive”. In the case of CC(=O)C(C)=CC1C(C)=CCCC1(C)C (stereo not given), the outcome was “inactive”. C=CCOC(=O)c1ccccc1C(=O)OCC=C was tested, and the outcome was “inactive”. For Cc1ccc(C)c(O)c1C, the outcome was “inactive”. For CCCCCCCCCCO, the outcome was “inactive”. For CCCCCCCC=O, the outcome was “inactive”. For CC(C)(C)c1cc(O)c(C(C)(C)C)cc1O, the AC50 was 65.5 µM (active). CC=Cc1ccc(O)c(OC)c1 was tested, and the outcome was “inactive”. For Cc1ccc(C)c(C)c1, the outcome was “inactive”. With Cc1c(C(=O)O)c(O)cc2c1C(=O)c1c(O)c([C@@H]3O[C@H](CO)[C@@H](O)[C@H](O)[C@H]3O)c(O)c(O)c1C2=O the outcome was “inactive”. In the case of CNC(=O)[C@H]1O[C@@H](n2cnc3c(NCc4cc(Cl)ccc4OCc4cc(C)no4)ncnc32)[C@H](O)[C@@H]1N, the outcome was “inactive”. With CC(=O)Oc1ccccc1C(=O)O the outcome was “inactive”. CC1(C)NC(=O)NC1=O was tested, and the outcome was “inactive”. In the case of COc1cccc2c1C(=O)c1c(O)c3c(c(O)c1C2=O)C[C@@](O)(C(=O)CO)C[C@@H]3O[C@H]1C[C@H](N)[C@H](O)[C@H](C)O1, the outcome was “inactive”. Cc1cccc(C)c1O was tested, and the outcome was “inactive”. In the case of CCOc1ccc2c(c1)C(C)=CC(C)(C)N2, the AC50 was 78.9 µM (active). In the case of O=C(N[C@@H](Cc1ccccc1)[C@@H](O)C(=O)N1C[C@@H](O)[C@@H](O)C1)c1cc2cc(Cl)ccc2[nH]1, the outcome was “inactive”. For Cc1cc(=O)[nH]c(=S)[nH]1, the outcome was “inactive”. Cc1nc(-c2ccc3c(c2)CCN(CCC2CCC(NC(=O)/C=C/c4ccc(F)cc4)CC2)CC3)no1 (stereo not given) was tested, and the outcome was “inactive”. In the case of CN[C@H]1CC[C@@H](c2ccc(Cl)c(Cl)c2)c2ccc(S(N)(=O)=O)cc21, the outcome was “inactive”. With CC(CO)OC(C)CO (stereo not given) (tested in a mixture with another compound) the outcome was “inactive”. For CCCCCCC(=O)OCC, the outcome was “inactive”. For O=C(OCCCCCOC(=O)c1ccccc1)c1ccccc1, the outcome was “inactive”. NCC1(Cc2noc(=O)[nH]2)CCCCC1 was tested, and the outcome was “inactive”. In the case of Cc1ccc2ncccc2c1, the outcome was “inactive”. COc1cc(/C=C/C(=O)CC(=O)/C=C/c2ccc(O)c(OC)c2)ccc1O was tested, and the AC50 was 44.5 µM (active). In the case of Cc1cccc([N+](=O)[O-])c1C, the outcome was “inactive”.
